Experimental data from the supplement of paper PMC9262897, “Low-cost anti-mycobacterial drug discovery using engineered E. coli” (Nature Communications, 2022).
Counter-ions that a name gives are not always drawn. ± gives the standard deviation of the averaged measurements.

What follows are compounds tested on E. coli TESEC Alr+ wild-type control (assay: growth (OD600 after 10 h); higher = more growth (less inhibition)). Conditions: compound 0.1 mM; raw OD600 reference: median of DMSO wells 0.49, cell-free background 0.052.
Method: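 TESEC Mtb Alr E. coli (ΔaraC ΔtolC ΔentC Δalr ΔdadX, arabinose-inducible Mtb Alr) or the Alr+ wild-type control strain, grown in defined M9-fructose medium without D-alanine in 96-well plates with Prestwick library compounds at 0.1 mM and 1% DMSO. Low Alr induction is 0.1 µM arabinose and high induction is 10 mM arabinose.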
With `CN1CCC(OC(c2ccccc2)c2ccccc2)CC1` [Diphenylpyraline hydrochloride] the growth was 0.47 ± 0.021. With `CCCOc1ccc2[nH]c(NC(=O)OC)nc2c1` [Oxibendazol] the growth was 0.518 ± 0.085. `Cn1c(=O)c2c(ncn2CCO)n(C)c1=O` [Etofylline] gave a growth of 0.509 ± 0.055. In the case of `CC(C)Oc1ccc2c(=O)c(-c3ccccc3)coc2c1` [Ipriflavone], the growth is reported as 0.464 ± 0.025. Compound `CCOC(=O)/C=C(C)/C=C/C=C(C)/C=C/c1c(C)cc(OC)c(C)c1C` [Etretinate] has a growth of 0.544 ± 0.058. For `Nc1nc(=O)c2c([nH]1)NC[C@@H](CNc1ccc(C(=O)N[C@@H](CCC(=O)O)C(=O)O)cc1)N2C=O` [Folinic acid calcium salt], the growth was 0.567 ± 0.12. `C[N+]1(C)CCC(=C(c2ccccc2)c2ccccc2)CC1` [Diphemanil methylsulfate] was tested, and the growth was 0.4312 ± 0.0036. Compound `CN(C)CCCSC(=N)N` [Dimaprit dihydrochloride] has a growth of 0.617 ± 0.017. For `CCc1cccc2c3c([nH]c12)C(CC)(CC(=O)O)OCC3` (stereo not given) [Etodolac], the growth was 0.415 ± 0.021. For `CNC1(C)C2CCC(C2)C1(C)C` (stereo not given) [Mecamylamine hydrochloride], the growth was 0.462 ± 0.03. For `NS(=O)(=O)c1cc(Cl)c(Cl)c(S(N)(=O)=O)c1` [Dichlorphenamide], the growth was 0.443 ± 0.011. For `COc1ccc2cc([C@@H](C)C(=O)O)ccc2c1` [(R) -Naproxen sodium salt], the growth was 0.448 ± 0.03. Work on `COc1cccc2c1C(=O)c1c(O)c3c(c(O)c1C2=O)C[C@@](O)(C(=O)CO)C[C@@H]3O[C@H]1C[C@H](N)[C@H](O)[C@H](C)O1` [Doxorubicin hydrochloride] yielded a growth of 0.05757 ± 0.00055. `CN(C)CCCOc1nn(Cc2ccccc2)c2ccccc12` [Benzydamine hydrochloride] was tested, and the growth was 0.452 ± 0.0099. Work on `CN(C/C=C/C#CC(C)(C)C)Cc1cccc2ccccc12` [Terbinafine] yielded a growth of 0.358 ± 0.013. In the case of `O=C1NCCN1c1ncc([N+](=O)[O-])s1` [Niridazole], the growth is reported as 0.0563 ± 0.002. Work on `N=C(N=C(N)N)N1CCOCC1` [Moroxidine hydrochloride] yielded a growth of 0.454 ± 0.045. Compound `CN1CCCN(C(c2ccccc2)c2ccc(Cl)cc2)CC1` (stereo not given) [Homochlorcyclizine dihydrochloride] has a growth of 0.498 ± 0.047. `COc1cc2nc(N3CCN(C(=O)C4COc5ccccc5O4)CC3)nc(N)c2cc1OC` (stereo not given) [Doxazosin mesylate] showed a growth of 0.0495 ± 0.0017. `N#Cc1ccc(C(c2ccc(C#N)cc2)n2cncn2)cc1` [Letrozole] was tested, and the growth was 0.502 ± 0.046. Compound `CN(C)CCN(Cc1ccccc1)c1ccccn1` [Tripelennamine hydrochloride] has a growth of 0.537 ± 0.091. `CS(=O)(=O)c1ccc(C2=C(c3ccccc3)C(=O)OC2)cc1` [Rofecoxib] was tested, and the growth was 0.455 ± 0.041. With `CC(C)COCC(CN(Cc1ccccc1)c1ccccc1)N1CCCC1` (stereo not given) [Bepridil hydrochloride] the growth was 0.04887 ± 0.00032. For `CN1CCC(=C2c3ccccc3CCc3sccc32)CC1` [Pizotifen malate], the growth was 0.146 ± 0.012. `Cc1c(Cl)cccc1Nc1ccccc1C(=O)O` [Tolfenamic acid] showed a growth of 0.0743 ± 0.0023. Work on `Oc1ccc(C2CNCCc3c2cc(O)c(O)c3Cl)cc1` (stereo not given) [Fenoldopam] yielded a growth of 0.355 ± 0.023. `COc1ccc(C(=O)c2ccccc2)c(O)c1` [Oxybenzone] gave a growth of 0.27 ± 0.011. `CCCc1nn(C)c2c(=O)[nH]c(-c3cc(S(=O)(=O)N4CCN(C)CC4)ccc3OCC)nc12` [Sildenafil] showed a growth of 0.456 ± 0.045. Compound `Cc1ccccc1C(OCCN(C)C)c1ccccc1` (stereo not given) [Orphenadrine hydrochloride] has a growth of 0.463 ± 0.043. `Cc1ccc(O)c([C@H](CCN(C(C)C)C(C)C)c2ccccc2)c1` [Tolterodine tartrate] gave a growth of 0.55 ± 0.029. For `CN(C)[C@@H]1C(=O)C(C(=O)NCNCCCC[C@H](N)C(=O)O)=C(O)[C@@]2(O)C(=O)C3=C(O)c4c(O)cccc4[C@@](C)(O)[C@H]3C[C@@H]12` [Lymecycline], the growth was 0.329 ± 0.017. `COc1c(N2CCNC(C)C2)c(F)cc2c(=O)c(C(=O)O)cn(C3CC3)c12` (stereo not given) [Gatifloxacin] showed a growth of 0.05293 ± 0.00023. In the case of `C[C@]12CC[C@@H]3c4ccc(OS(=O)(=O)O)cc4CC[C@H]3[C@@H]1CCC2=O` [Estropipate], the growth is reported as 0.534 ± 0.11. `COc1ccc(-c2cc(=S)ss2)cc1` [Anethole-trithione] was tested, and the growth was 0.616 ± 0.027. Compound `CC[C@]12CCCN3CCc4c(n(c5ccccc45)[C@@](O)(C(=O)OC)C1)[C@@H]32` [Vincamine] has a growth of 0.503 ± 0.059. `C[C@@H](c1ncncc1F)[C@](O)(Cn1cncn1)c1ccc(F)cc1F` [Voriconazole] showed a growth of 0.557 ± 0.1. With `C#C[C@]1(OC(C)=O)CC[C@H]2[C@@H]3CCC4=CC(=NO)CC[C@@H]4[C@H]3CC[C@@]21CC` (mixture of isomers) [Norgestimate] the growth was 0.185 ± 0.0039. Work on `Cc1cn([C@H]2C[C@H](N=[N+]=[N-])[C@@H](CO)O2)c(=O)[nH]c1=O` [Zidovudine, AZT] yielded a growth of 0.199 ± 0.0087. `COc1ccc(C2CNC(=O)C2)cc1OC1CCCC1` (stereo not given) [Rolipram] was tested, and the growth was 0.623 ± 0.011. Work on `CC(C)(C)NC[C@@H](O)COc1cccc2c1CCCC2=O` [(+) -Levobunolol hydrochloride] yielded a growth of 0.546 ± 0.077.
